Experimental data: PubChem BioAssay (NCATS)
Records with an inconclusive call do not appear. Calls of active or inactive are those of the source. Unless noted, the call rests on the fitted dose curve; in most records, active means well fitted curve in the direction sought with a large enough effect; inconclusive means small, poorly fitted or top-dose-only effect, or another doubt; inactive means no such curve, though single readings can be large; an effect the other way counts as inactive or inconclusive.

Tests used:
[1] = qHTS assay to identify small molecules that stimulate interleukin-8 (IL-8) secretion (AID 651758; active means well fitted activation curve with a large enough effect in the signal ratio; the % refers to the signal ratio; further: 0% is about no effect)
In short: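 Compounds are added to THP-1 cells (2000 per well) and left 16 hrs at 37 C. A labeled anti-IL-8 antibody pair is then added, and IL-8 secretion is measured by time-resolved FRET after 1-3 hrs at room temperature.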

[2] = molecular target: ATP-dependent 6-phosphofructokinase (Trypanosoma brucei brucei) (UniProt O15648); assay: qHTS Assay to Find Inhibitors of T. brucei phosphofructokinase: hit validation (AID 492961); further: on the % scale 0 is the no-effect control and ±100 the full control effect
Sequence of ATP-dependent 6-phosphofructokinase (Trypanosoma brucei brucei) (O15648 whole entry, looked up): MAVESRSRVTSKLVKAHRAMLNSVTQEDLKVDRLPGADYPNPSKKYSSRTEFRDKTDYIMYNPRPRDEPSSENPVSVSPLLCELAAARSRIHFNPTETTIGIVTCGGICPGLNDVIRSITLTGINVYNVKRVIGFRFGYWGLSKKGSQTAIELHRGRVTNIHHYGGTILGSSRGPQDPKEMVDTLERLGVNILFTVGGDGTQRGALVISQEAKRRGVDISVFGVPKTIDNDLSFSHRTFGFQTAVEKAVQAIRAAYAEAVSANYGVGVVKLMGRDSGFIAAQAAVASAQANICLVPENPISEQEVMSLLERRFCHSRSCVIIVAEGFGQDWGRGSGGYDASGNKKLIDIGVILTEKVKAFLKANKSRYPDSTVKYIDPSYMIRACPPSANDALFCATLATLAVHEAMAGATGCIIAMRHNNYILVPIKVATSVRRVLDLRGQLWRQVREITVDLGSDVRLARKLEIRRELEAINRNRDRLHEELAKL
In short: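 Luminescence from ADP-Glo reports ADP generated as T. brucei PFK (1.25 nM) phosphorylates 0.5 mM fructose-6-phosphate using 0.1 mM ATP. Reactions ran 45 min at room temperature, pH 8.0.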

[3] = qHTS profiling for inhibitors of Plasmodium falciparum proliferation (AID 504749);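 further: 0% = DMSO vehicle and full inhibition = artemisinin control; nearly all actives have a fitted effect of over 60% in size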; details: P. falciparum in erythrocytes, SYBR Green DNA, 72 h, at 28.7 µM (top of the series)
In short: (§1)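 SYBR Green fluorescence (ex 485 nm, em 535 nm) reports parasite DNA after 72 h compound exposure of infected red cells at 0.3% parasitemia, 2.5% hematocrit; signal normalized to 0.29 uM artemisinin and vehicle wells.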

[4] = tested on: 3D7; assay: as above; details: P. falciparum in erythrocytes, SYBR Green DNA, 72 h; series mostly up to 28.7 µM
In short: as §1

[5] = tested on: AS120; assay: as above; details: P. falciparum in erythrocytes, SYBR Green DNA, 72 h; series mostly up to 28.7 µM
In short: as §1

[6] = tested on: ATS189; assay: as above; details: P. falciparum in erythrocytes, SYBR Green DNA, 72 h; series mostly up to 28.7 µM
In short: as §1

[7] = tested on: CP185; assay: as above; details: P. falciparum in erythrocytes, SYBR Green DNA, 72 h; series mostly up to 28.7 µM
In short: as §1

[8] = tested on: CP191; assay: as above; details: P. falciparum in erythrocytes, SYBR Green DNA, 72 h; series mostly up to 28.7 µM
In short: as §1

[9] = tested on: CP192; assay: as above; details: P. falciparum in erythrocytes, SYBR Green DNA, 72 h; series mostly up to 28.7 µM
In short: as §1

[10] = tested on: CP194; assay: as above; details: P. falciparum in erythrocytes, SYBR Green DNA, 72 h; series mostly up to 28.7 µM
In short: as §1

[11] = tested on: CP201; assay: as above; details: P. falciparum in erythrocytes, SYBR Green DNA, 72 h; series mostly up to 28.7 µM
In short: as §1

[12] = tested on: CP203; assay: as above; details: P. falciparum in erythrocytes, SYBR Green DNA, 72 h; series mostly up to 28.7 µM
In short: as §1

[13] = tested on: CP247; assay: as above; details: P. falciparum in erythrocytes, SYBR Green DNA, 72 h; series mostly up to 28.7 µM
In short: as §1

[14] = tested on: CP286; assay: as above; details: P. falciparum in erythrocytes, SYBR Green DNA, 72 h; series mostly up to 28.7 µM
In short: as §1

[15] = tested on: CP291; assay: as above; details: P. falciparum in erythrocytes, SYBR Green DNA, 72 h; series mostly up to 28.7 µM
In short: as §1

[16] = tested on: DFO2036; assay: as above; details: P. falciparum in erythrocytes, SYBR Green DNA, 72 h; series mostly up to 28.7 µM
In short: as §1

[17] = tested on: P94_40; assay: as above; details: P. falciparum in erythrocytes, SYBR Green DNA, 72 h; series mostly up to 28.7 µM
In short: as §1

[18] = tested on: PC49; assay: as above; details: P. falciparum in erythrocytes, SYBR Green DNA, 72 h; series mostly up to 28.7 µM
In short: as §1

[19] = tested on: TAB109; assay: as above; details: P. falciparum in erythrocytes, SYBR Green DNA, 72 h; series mostly up to 28.7 µM
In short: as §1

[20] = tested on: TAB113; assay: as above; details: P. falciparum in erythrocytes, SYBR Green DNA, 72 h; series mostly up to 28.7 µM
In short: as §1

O=C(OCC(COC(=O)c1ccccc1)(COC(=O)c1ccccc1)COC(=O)c1ccccc1)c1ccccc1
inactive: outcome [1]

CN1[C@H]2CC(OC(=O)[C@H](CO)c3ccccc3)C[C@H]1[C@H]1O[C@H]12 (stereo partly drawn)
inactive: Potency [2] | outcome [1] | activity, negative = inhibition ([3]; parasite line A) 1.25% | activity, negative = inhibition ([3]; parasite line B) -7.4% | Potency [4] | Potency [5] | Potency [6] | Potency [7] | Potency [8] | Potency [9] | Potency [10] | Potency [11] | Potency [12] | Potency [13] | Potency [14] | Potency [15] | Potency [16] | Potency [17] | Potency [18] | Potency [19] | Potency [20]

C=C(C)c1ccccc1
inactive: outcome [1]
